# From the supplement of paper PMC8728848
# This is one part of a sample in which the strongest signals are shown more often than they occur.
# Legend:
# Test in all cases: glycan array binding signal (z-score within array); higher = stronger binding
# Details in all cases: glycan notation: IUPAC condensed, linker removed
# [1] = target: Fuc(a1-2)Gal(b1-3)GlcNAc(b1-3)[Neu5Ac(a2-6)Gal(b1-4)GlcNAc(b1-6)]Gal(b1-4)Glc
# Method in brief: (§1)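 Glycan array data were curated from 3228 arrays in the Consortium for Functional Glycomics database and kept only where the protein sequence was available. Glycan names were converted to IUPAC-condensed notation, and columns mapping to the same glycan were averaged. The binding signal is a within-array Z-score, averaged across arrays of the same protein sequence at different concentrations or buffers and across linkers. Negative Z-scores can be read as non-binding.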
# [2] = target: Fuc(a1-2)Gal(b1-3)[Fuc(a1-4)]GlcNAc(b1-2)Man(a1-3)[Fuc(a1-2)Gal(b1-3)[Fuc(a1-4)]GlcNAc(b1-2)Man(a1-6)]Man(b1-4)GlcNAc(b1-4)[Fuc(a1-6)]GlcNAc(b1-4)[Fuc(a1-6)]GlcNAc
# Method in brief: as §1
# Fuc(a1-2)Gal(b1-4)Glc = target: Fuc(a1-2)Gal(b1-4)Glc
# Method in brief: as §1
# Fuc(a1-2)Gal(b1-4)Glc6S = target: Fuc(a1-2)Gal(b1-4)Glc6S
# Method in brief: as §1
# Fuc(a1-2)Gal(b1-4)GlcNAc = target: Fuc(a1-2)Gal(b1-4)GlcNAc
# Method in brief: as §1
# [3] = target: Fuc(a1-2)Gal(b1-4)GlcNAc(b1-3)[Fuc(a1-2)Gal(b1-4)GlcNAc(b1-6)]GalNAc
# Method in brief: as §1
# [4] = target: Fuc(a1-2)Gal(b1-4)GlcNAc(b1-6)GalNAc
# Method in brief: as §1
# [5] = target: Fuc(a1-2)Gal(b1-4)GlcNAc6S
# Method in brief: as §1
# [6] = target: Fuc(a1-2)Gal(b1-4)[Fuc(a1-3)]GlcNAc(b1-2)Man(a1-3)[Fuc(a1-2)Gal(b1-4)[Fuc(a1-3)]GlcNAc(b1-2)Man(a1-6)]Man(b1-4)GlcNAc(b1-4)[Fuc(a1-6)]GlcNAc
# Method in brief: as §1
# [7] = target: Fuc(a1-2)Gal6S(b1-3)GlcNAc
# Method in brief: as §1
# Fuc(a1-2)Gal6S(b1-4)Glc = target: Fuc(a1-2)Gal6S(b1-4)Glc
# Method in brief: as §1
# [8] = target: Fuc(a1-2)Gal6S(b1-4)Glc6S
# Method in brief: as §1
# Fuc(a1-2)[Gal(a1-3)]Gal = target: Fuc(a1-2)[Gal(a1-3)]Gal
# Method in brief: as §1
# [9] = target: Fuc(a1-2)[Gal(a1-3)]Gal(b1-4)GlcNAc(b1-2)Man(a1-3)[Fuc(a1-2)[Gal(a1-3)]Gal(b1-4)GlcNAc(b1-2)Man(a1-6)]Man(b1-4)GlcNAc(b1-4)GlcNAc
# Method in brief: as §1
# [10] = target: Fuc(a1-2)[Gal(a1-3)]Gal(b1-4)[Fuc(a1-3)]GlcNAc(b1-3)GalNAc
# Method in brief: as §1
# [11] = target: Fuc(a1-2)[Gal(a1-4)]Gal(b1-4)GalNAc
# Method in brief: as §1
# [12] = target: Fuc(a1-2)[Gal(a1-4)]Gal(b1-4)GlcNAc
# Method in brief: as §1
# [13] = target: Fuc(a1-2)[GalNAc(a1-4)]Gal(b1-4)GlcNAc
# Method in brief: as §1
# [14] = target: Fuc(a1-3)[Gal(b1-4)]GlcNAc(b1-6)[Gal(b1-3)GlcNAc(b1-3)]Gal(b1-4)Glc
# Method in brief: as §1
# [15] = target: Fuc(a1-3)[GalNAc(b1-4)]GlcNAc6S
# Method in brief: as §1
# [16] = target: Gal(a1-3)Gal(b1-4)GlcNAc(b1-2)Man(a1-3)[Gal(a1-3)Gal(b1-4)GlcNAc(b1-2)Man(a1-6)]Man(b1-4)GlcNAc(b1-4)GlcNAc
# Method in brief: as §1
# [17] = target: Gal(a1-4)Gal(b1-4)GlcNAc(b1-2)Man(a1-3)[Gal(a1-4)Gal(b1-4)GlcNAc(b1-2)Man(a1-6)]Man(b1-4)GlcNAc(b1-4)GlcNAc
# Method in brief: as §1
# Gal(a1-4)GlcNAc = target: Gal(a1-4)GlcNAc
# Method in brief: as §1
# [18] = target: Gal(b1-3)GalNAc(b1-4)[Neu5Ac(a2-3)]Gal(b1-4)Glc
# Method in brief: as §1
# [19] = target: Gal(b1-3)GlcNAc(a1-6)Gal(b1-4)GlcNAc
# Method in brief: as §1
# [20] = target: Gal(b1-3)GlcNAc(b1-2)Man(a1-3)[Gal(b1-3)GlcNAc(b1-2)Man(a1-6)]Man(b1-4)GlcNAc(b1-4)GlcNAc
# Method in brief: as §1
# [21] = target: Gal(b1-3)GlcNAc(b1-2)Man(a1-3)[Gal(b1-3)GlcNAc(b1-2)Man(a1-6)]Man(b1-4)GlcNAc(b1-4)[Fuc(a1-6)]GlcNAc
# Method in brief: as §1
# [22] = target: Gal(b1-3)[Fuc(a1-4)]GlcNAc(b1-6)GalNAc
# Method in brief: as §1
# [23] = target: Gal(b1-3)[Neu5Ac(a2-6)]GlcNAc(a1-4)Gal(b1-4)Glc
# Method in brief: as §1
# [24] = target: Gal(b1-3)[Neu5Ac(a2-6)]GlcNAc(b1-4)Gal(b1-4)Glc
# Method in brief: as §1
# Gal3S4S(b1-4)GlcNAc = target: Gal3S4S(b1-4)GlcNAc
# Method in brief: as §1
# GalNAc4S6S(b1-4)GlcNAc = target: GalNAc4S6S(b1-4)GlcNAc
# Method in brief: as §1
# [25] = target: GlcNAc(b1-2)Man(a1-3)[GlcNAc(b1-4)][GlcNAc(b1-2)Man(a1-6)]Man(b1-4)GlcNAc(b1-4)GlcNAc
# Method in brief: as §1
# [26] = target: GlcNAc(b1-2)[GlcNAc(b1-6)]Man(a1-6)[GlcNAc(b1-2)Man(a1-3)][GlcNAc(b1-4)]Man(b1-4)GlcNAc(b1-4)GlcNAc
# Method in brief: as §1
# [27] = target: GlcNAc(b1-3)Gal(b1-4)GlcNAc
# Method in brief: as §1
# [28] = target: GlcNAc(b1-3)Gal(b1-4)GlcNAc(b1-3)Gal(b1-4)GlcNAc(b1-2)[GlcNAc(b1-3)Gal(b1-4)GlcNAc(b1-3)Gal(b1-4)GlcNAc(b1-6)]Man(a1-6)[GlcNAc(b1-3)Gal(b1-4)GlcNAc(b1-3)Gal(b1-4)GlcNAc(b1-2)Man(a1-3)]Man(b1-4)GlcNAc(b1-4)[Fuc(a1-6)]GlcNAc
# Method in brief: as §1
# [29] = target: GlcNAc(b1-3)[GlcNAc(b1-6)]Gal(b1-4)GlcNAc
# Method in brief: as §1
# [30] = target: GlcNAc(b1-4)GlcNAc(b1-4)GlcNAc(b1-4)GlcNAc(b1-4)GlcNAc
# Method in brief: as §1
# Kdn(a2-3)Gal(b1-3)GalNAc = target: Kdn(a2-3)Gal(b1-3)GalNAc
# Method in brief: as §1
# [31] = target: Man(a1-3)[Man(a1-6)]Man(b1-4)GlcNAc(b1-4)GlcNAc
# Method in brief: as §1
# Man(a1-6)Man = target: Man(a1-6)Man
# Method in brief: as §1
# [32] = target: Neu5Ac(a2-3)Gal(b1-3)GalNAc(b1-4)[Neu5Ac(a2-3)]Gal(b1-4)Glc
# Method in brief: as §1
# [33] = target: Neu5Ac(a2-3)Gal(b1-3)[Fuc(a1-4)]GlcNAc(b1-3)Gal(b1-3)[Fuc(a1-4)]GlcNAc
# Method in brief: as §1
# [34] = target: Neu5Ac(a2-3)Gal(b1-4)GlcNAc(b1-3)Gal
# Method in brief: as §1
# [35] = target: Neu5Ac(a2-3)Gal(b1-4)GlcNAc(b1-3)Gal(b1-4)GlcNAc(b1-6)[Gal(b1-3)]GalNAc
# Method in brief: as §1
# [36] = target: Neu5Ac(a2-3)Gal(b1-4)[Fuc(a1-3)]GlcNAc(b1-3)GalNAc
# Method in brief: as §1
# [37] = target: Neu5Ac(a2-3)[GalNAc(b1-4)]Gal(b1-4)GlcNAc(b1-3)GalNAc
# Method in brief: as §1
# [38] = target: Neu5Ac(a2-6)Gal(b1-4)GlcNAc(b1-2)[Neu5Ac(a2-6)Gal(b1-4)GlcNAc(b1-4)]Man(a1-3)[GlcNAc(b1-4)][Neu5Ac(a2-6)Gal(b1-4)GlcNAc(b1-4)Man(a1-6)]Man(b1-4)GlcNAc(b1-4)GlcNAc
# Method in brief: as §1
# [39] = target: Neu5Ac(a2-8)Neu5Ac(a2-3)Gal(b1-3)GalNAc(b1-4)[Neu5Ac(a2-3)]Gal(b1-4)Glc
# Method in brief: as §1
binder,measurement,setting,value
"UEA-I (Ulex europaeus), P22972 (protein) SDDLSFKFKNFSQNGKDLSFQGDASVIETGVLQLNKVGNNLPDETGGIARYIAPIHIWNCNTGEVASFITSFSFFMETSANPKAATDGLTFFLAPPDSPLRRAGGYFGLFEDTKDNDSSYQTVAVEFDTIGSPVNFDDPGFPHIGIDVNRVKSINAERWNKRYGLNNVANVEIIYEASSKTLTASLTYPSDQTSISVTSIVDLKEILPEWVSVGFSGGTYIGRQATHEVLNWYFTSNLINTNS",glycan array binding signal (z-score),[1],-0.101
same,glycan array binding signal (z-score),[2],-0.186
same,glycan array binding signal (z-score),Fuc(a1-2)Gal(b1-4)Glc,4.65
same,glycan array binding signal (z-score),Fuc(a1-2)Gal(b1-4)Glc6S,8.87
same,glycan array binding signal (z-score),Fuc(a1-2)Gal(b1-4)GlcNAc,5.04
same,glycan array binding signal (z-score),[3],5.44
same,glycan array binding signal (z-score),[4],4.28
same,glycan array binding signal (z-score),[5],5.67
same,glycan array binding signal (z-score),[6],-0.035
same,glycan array binding signal (z-score),[7],-0.194
same,glycan array binding signal (z-score),Fuc(a1-2)Gal6S(b1-4)Glc,4.67
same,glycan array binding signal (z-score),[8],5.33
same,glycan array binding signal (z-score),Fuc(a1-2)[Gal(a1-3)]Gal,-0.199
same,glycan array binding signal (z-score),[9],-0.194
same,glycan array binding signal (z-score),[10],-0.022
same,glycan array binding signal (z-score),[11],5.51
same,glycan array binding signal (z-score),[12],5.58
same,glycan array binding signal (z-score),[13],5.17
same,glycan array binding signal (z-score),[14],-0.103
same,glycan array binding signal (z-score),[15],-0.217
same,glycan array binding signal (z-score),[16],-0.163
same,glycan array binding signal (z-score),[17],0.015
same,glycan array binding signal (z-score),Gal(a1-4)GlcNAc,-0.168
same,glycan array binding signal (z-score),[18],-0.207
same,glycan array binding signal (z-score),[19],-0.139
same,glycan array binding signal (z-score),[20],-0.101
same,glycan array binding signal (z-score),[21],-0.16
same,glycan array binding signal (z-score),[22],-0.098
same,glycan array binding signal (z-score),[23],-0.409
same,glycan array binding signal (z-score),[24],-0.234
"Gal 12 (Homo sapiens), Q96DT0 (protein) MSQPSGGRAPGTRIYSWSCPTVMSPGEKLDPIPDSFILQPPVFHPVVPYVTTIFGGLHAGKMVMLQGVVPLDAHRFQVDFQCGCSLCPRPDIAFHFNPRFHTTKPHVICNTLHGGRWQREARWPHLALRRGSSFLILFLFGNEEVKVSVNGQHFLHFRYRLPLSHVDTLGIFGDILVEAVGFLNINPFVEGSREYPAGHPFLLMSPRLEVPCSHALPQGLSPGQVIIVRGLVLQEPKHFTVSLRDQAAHAPVTLRASFADRTLAWISRWGQKKLISAPFLFYPQRFFEVLLLFQEGGLKLALNGQGLGATSMNQQALEQLRELRISGSVQLYCVHS",glycan array binding signal (z-score),Gal3S4S(b1-4)GlcNAc,0.103
same,glycan array binding signal (z-score),GalNAc4S6S(b1-4)GlcNAc,-0.099
same,glycan array binding signal (z-score),[25],0.085
same,glycan array binding signal (z-score),[26],-0.54
same,glycan array binding signal (z-score),[27],-0.475
same,glycan array binding signal (z-score),[28],0.115
same,glycan array binding signal (z-score),[29],-0.57
same,glycan array binding signal (z-score),[30],-0.139
same,glycan array binding signal (z-score),Kdn(a2-3)Gal(b1-3)GalNAc,0.39
same,glycan array binding signal (z-score),[31],-0.172
same,glycan array binding signal (z-score),Man(a1-6)Man,-0.442
same,glycan array binding signal (z-score),[32],0.416
same,glycan array binding signal (z-score),[33],-0.082
same,glycan array binding signal (z-score),[34],-0.004
same,glycan array binding signal (z-score),[35],-0.81
same,glycan array binding signal (z-score),[36],2.37
same,glycan array binding signal (z-score),[37],-0.063
same,glycan array binding signal (z-score),[38],0.922
same,glycan array binding signal (z-score),[39],-0.299
